# Laboratory results: PubChem BioAssay AID504834 (National Center for Advancing Translational Sciences (NCATS), 2011)
# The campaign covered roughly 320,000 compounds. About 22,000 (6.9%) were called active. About 27% were inconclusive and are not listed. Only a selection was taken, and actives are over-represented in it overall. Values without a mark were called inactive. The call rests on the fitted dose curve; in most records, active means well fitted inhibition curve with a large enough effect; inconclusive means small, poorly fitted or top-dose-only effect, or another doubt; inactive means no such curve, though single readings can be large or run the other way.
# Assay: Primary qHTS for delayed death inhibitors of the malarial parasite plastid, 96 hour incubation
# Conditions: P. falciparum luciferase reporter growth; series mostly up to 28.7 µM; activity change, negative = inhibition: at the top concentration
# Summary of the method: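 P. falciparum expressing integrated firefly luciferase grown in erythrocytes (2% hematocrit, 0.05% parasitemia final) with compounds for 96 hours at 37 C, 5% CO2. Growth inhibition read as loss of luminescence after adding luciferase detection reagent.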
# On the % scale 0 is the no-effect control and ±100 the full control effect; potency means the concentration at half of the fitted maximal effect.
Structure (SMILES),"activity change, negative = inhibition",Potency
COC(=O)c1ccc(CNC(=O)C2CCC(=O)N(Cc3cccc(F)c3)C2)cc1 (stereo not given),26%,–
O=C(CNC(=O)c1ccccc1Br)NCCSc1ccc(Br)cc1,9.38%,–
CCOC(=O)c1c(C)[nH]c2c1-c1ccccc1C(=O)C2=O,–,1.47 µM (active)
Cn1cccc1C(=O)NNC(=O)COc1ccc(Br)cc1,25.8%,–
CCOC(=O)C1=C(C)NC(=O)NC1c1ccccc1 (stereo not given),-18.4%,–
Cc1c(C)c2ccc(OCC(=O)N3CCC(C(=O)O)CC3)c(C)c2oc1=O,3.28%,–
COc1ccc(-c2nc(CS(=O)(=O)CC(=O)NCc3cccc(Br)c3)c(C)o2)cc1,0.16%,–
Cc1ccc2c(=O)cc(C(=O)NCCc3ccc(S(N)(=O)=O)cc3)oc2c1C,22.4%,–
O=C1c2cccc3c([N+](=O)[O-])ccc(c23)C(=O)N1CC1CCCO1 (stereo not given),–,10.4 µM (active)
COC(=O)c1cc(NC(=O)c2ccco2)ccc1N1CCOCC1,71.2%,–
Cc1ccccc1Nc1nc(-c2cccnc2)cs1,-7.11%,–
Cc1cccc(C(=O)OC(C)CN2CCN(C)CC2)c1 (stereo not given),46.6%,–
O=C(Nc1ccc(O)cc1)c1ccccc1O,28.8%,–
CCN(C(=O)COC(=O)c1sccc1C)c1c(N)n(Cc2ccccc2)c(=O)[nH]c1=O,-27.9%,–
COc1ccc(CNC(=O)CNC(=O)c2sc3ccccc3c2Cl)cc1OC,0.724%,–
O=C(COc1ccc(-n2cnnn2)cc1)Nc1ccccc1Cl,7.51%,–
N#CC1=C(N)N(c2ccccc2)C2=C(C(=O)CCC2)C1c1ccccc1 (stereo not given),–,2.08 µM (active)
CCCCSc1nnc2c(n1)OC=Nc1ccccc1-2,23.8%,–
C=C(C)COc1ccc(-c2n[nH]c(C)c2-c2ccccc2OC)c(O)c1,–,11.7 µM (active)
CCOC(=O)C1(C(F)(F)F)N=C(N(C)C)OC(N(C)C)=N1,–,4.15 µM (active)
CCOC(=O)c1cc(S(=O)(=O)NCCc2ccc(OC)c(OC)c2)cn1C,–,13.1 µM (active)
Cc1ccc(NC(=O)Cn2nnc(C(=O)NCc3ccco3)c2N)c(C)c1,-25.7%,–
O=C(C1CCN(C2CCN(Cc3ccc4cc(F)ccc4n3)CC2)CC1)N1CCCC1,16%,–
CC1CCC(CN2CCN=C2N(C)C)CC1 (stereo not given),3.19%,–
COc1ccccc1OCC(=O)OCc1cc(-c2ccco2)on1,30.4%,–
COc1ccc(/C=N\NC(=O)c2sc(N)nc2C)cc1OC,42.8%,–
CCOC(=O)C1=C(C)Nc2sc(C(=O)c3ccc(Br)cc3)c(N)c2C1c1ccc(C(=O)OC)cc1 (stereo not given),–,6.57 µM (active)

Structure (SMILES),"activity change, negative = inhibition",Potency
COC(=O)C1=C(c2ccc(F)cc2F)C[C@@H]2CC[C@H]1N2C(=O)NC1CC1,39.5%,–
CNC(=O)CN1C(=O)NC(c2ccccc2)(c2ccccc2)C1=O,36.1%,–
CC1CN(C(=O)CCC(=O)NC2CCN(Cc3ccccc3)CC2)c2ccccc2O1 (stereo not given),4.48%,–
Cc1cc(/C=N/NC(=O)c2cccnc2)c(C)n1CC(C)C,33.1% [at 5.75 µM],–
O=C(CNCc1cccs1)Nc1cc(S(=O)(=O)N2CCCC2)ccc1Cl,-2.83%,–
O=C(COC(=O)c1ccccc1Cl)NC1CCCCCCC1,22.8%,–
Cc1cccc(NC(=S)NC(=O)c2ccc(Br)o2)c1,48.5%,–
COc1ccc(-n2c(C)cc(C(=O)CN3C(=O)NC4(CCc5ccccc54)C3=O)c2C)cc1 (stereo not given),–,1.17 µM (active)
CC(C)[C@@H](C(=O)O)N(Cc1cccc(CN([C@H](C(=O)O)C(C)C)S(C)(=O)=O)c1)S(C)(=O)=O,-22.1%,–
Cc1ccc(OCC(=O)NC(C)c2ccccc2)cc1C (stereo not given),–,5.22 µM (active)
Cc1ccc(-n2nc3c(=O)n(C(C)C(=O)NCc4ccc5c(c4)OCO5)nc(C)c3c2C)cc1 (stereo not given),–,1.31 µM (active)
CCN(CC)S(=O)(=O)c1cccc(C(=O)Nc2ccccc2)c1,-28%,–
COc1ccc(NC(=O)Nc2ccc3nsnc3c2)cc1,57.4%,–
O=C1CCCN1CCCNC(=S)Nc1ccc(F)c(Cl)c1,4.63%,–
CC(=O)N=c1ncn(CC(COC(C)=O)OC(C)=O)c2nc[nH]c12 (stereo not given),–,7.38 µM (active)
CCn1c(=O)c(C(=O)NCc2ccc3c(c2)OCO3)c(O)c2ccccc21,12.7%,–
Cc1ccc(NC(=O)COc2ccc(-n3ccnc3)cc2)cc1Cl,–,2.94 µM (active)
CC(C)CNC(=O)C(=O)NCC(c1ccc2c(c1)OCO2)N1CCOCC1 (stereo not given),80.6%,–
Cc1ccc(Cl)cc1NC(=S)N(CCN(C)C)Cc1cccs1,42.5%,–
Cc1ccc(N2CC(C(=O)Nc3ccc(S(=O)(=O)N4CCCC4)cc3)CC2=O)cc1C (stereo not given),49.4%,–
CC(CC(=O)N1CCN(c2ccccc2)CC1)c1ccccc1 (stereo not given),20.5%,–
O=C(c1cccc(Br)c1)N1CCN(C2=NS(=O)(=O)c3ccccc32)CC1,24.3%,–
O=C(CCNC(=O)c1ccc(Br)cc1)NCCCc1ccccc1,20.7%,–
CCc1nnc(NC(=O)CCC(=O)N2CCN(c3cc(C)ccc3C)CC2)s1,5.92%,–
CCC(C(=O)NCc1cccnc1)n1nc(C)c2sc3ccccc3c2c1=O (stereo not given),54.4%,–
COc1ccc(C)cc1NC(=O)NCc1ccccn1,14.6% [at 5.75 µM],–
COc1ccc(N=Nc2c(-c3ccc(OC)cc3)[nH]oc2=O)cc1,12.5%,–

Structure (SMILES),"activity change, negative = inhibition",Potency
O=c1[nH]c(=O)n(-c2ccc(F)cc2)c(O)c1C=NCCN1CCCCC1,-0.537%,–
CCOc1ccc(NC(=O)c2ccc(NC(=O)C3CCCO3)cc2)cc1 (stereo not given),-3.52%,–
Cc1ccc(-c2nc(CS(=O)CC(=O)NC3CCCC3)c(C)o2)cc1 (stereo not given),–,4.65 µM (active)
O=C(C1CCN(S(=O)(=O)c2ccc(Br)s2)CC1)N1CCN(C2CCCCC2)CC1,–,4.65 µM (active)
COc1cccc(CNC(=O)c2nnn(CC(=O)Nc3cc(C)ccc3C)c2N)c1,–,11.7 µM (active)
Cc1ccccc1CCN(CC(=O)NC1CCCCC1)C(=O)c1csnn1,–,11.7 µM (active)
O=S(=O)(NC1CCN(S(=O)(=O)c2ccc3c(c2)OCCO3)CC1)c1c(F)cccc1F,–,11.7 µM (active)
CCOC(=O)C1=C(c2ccc(OC)cc2)C(=O)c2ccccc2C1=O,2.89%,–
COc1ccc(C(=O)Nc2c(N)nc(SCC(=O)Nc3ccc(C(C)=O)cc3)[nH]c2=O)cc1,-14.7%,–
Cc1cc(NC(=O)CCS(=O)(=O)c2ccc(F)cc2)no1,17.5%,–
O=C(CSc1nnc2n1CCCN2)c1ccccc1,78.5%,–
CCOC(=O)COc1ccc([N+](=O)[O-])cc1,–,0.415 µM (active)
Cc1ccsc1-c1cc(C(=O)O)c2c(ccc3ccccc32)n1,42.5%,–
CN(C)N1C(N)=C(C#N)C(c2ccc(Br)cc2)C2=C1CCCC2=O (stereo not given),–,2.94 µM (active)
CCN(CC(=O)Nc1c(F)cccc1F)C(=O)c1cnc(C)cn1,26.6%,–
O=C1Nc2ccccc2/C1=C/c1ccnc2ccccc12,0.418%,–
COc1ccccc1-n1ccnc(SCC(=O)NC2CCCCC2)c1=O,-12.4%,–
COC(=O)c1cc(C(=O)NC(C)C2CC3CCC2C3)cc([N+](=O)[O-])c1 (stereo not given),0%,–
O=C(O)c1ccccc1NC(=S)NC(NC(=O)c1ccccc1[N+](=O)[O-])C(Cl)(Cl)Cl (stereo not given),–,13.1 µM (active)
O=C(NC(C(=O)NCCN1CCOCC1)C12CC3CC(CC(C3)C1)C2)C1CCCCC1 (stereo not given),-25.7%,–
CS(=O)(=O)NCc1ccc(C(=O)NCc2ccccc2)cc1,1.67%,–
CN1C/C(=C/c2cccs2)C(=O)/C(=C\c2cccs2)C1,-17.4%,–
S=C(Nc1ccc(Br)cc1)NC1CCN(Cc2ccccc2)CC1,-20.3%,–
NC(=O)C1CCN(C(=O)/C(=C/c2ccco2)NC(=O)c2ccccc2)CC1,-2.21%,–
O=C1c2ccccc2C(O)N1Cc1ccccc1Cl (stereo not given),59.3%,–
Cc1ccc(C)c(NS(=O)(=O)c2ccc(OCC(=O)NCc3cccnc3)cc2)c1,5.79%,–
COc1ccc(C(CC(=O)Nc2ccc(C)cc2)NC(=O)C(F)(F)F)cc1 (stereo not given),22.6%,–

Structure (SMILES),"activity change, negative = inhibition",Potency
O=C1CCN(CCCc2ccccc2)CCN1CCO,5.15%,–
Cc1ccc(-n2ccc(=O)c(C(=O)O)n2)cc1,-10.7%,–
NNC(=O)CNC(c1ccccc1)c1cc(Cl)ccc1NC(=O)c1ccccc1 (stereo not given),244%,–
O=C(CNc1ccc(F)cc1F)NC(=O)NCc1ccco1,11.3%,–
C=CCNC(=O)c1ccc2c3n(nc2c1)-c1ccc(C)cc1CO3,64.3%,–
CCOc1ccccc1NC(=O)C1CCC(CNc2c(N3CCOCC3)c(=O)c2=O)CC1 (stereo not given),-10.4%,–
CC1CCCC(C)N1C(=O)COC(=O)COc1ccccc1C#N (stereo not given),-0.308%,–
O=C(CN1CCN(S(=O)(=O)c2ccc(Cl)s2)CC1)N1CCCCC1,-16.4%,–
O=C(Nc1cccnc1)c1cccc(S(=O)(=O)N2CCCC2)c1,22.3%,–
Cc1ccc(C(=O)NNc2ncnc3ccccc23)cc1,-13.1%,–
COc1ccccc1CNC(=O)CN1CCC(n2cnc3cc(F)ccc32)CC1,45.9%,–
CCOC(=O)C(C)n1cnc2c(nnn2-c2cccc(OC)c2)c1=O (stereo not given),-28.3%,–
Cc1ccc(-n2nc(C)c(C(=O)O)c2-n2cccc2)cc1,17.1%,–
Cc1ccc(N(CC(=O)NCC2CCCO2)C(=O)CNS(=O)(=O)c2ccc(Cl)cc2)cc1 (stereo not given),-13.8%,–
CN(C)c1ccc(/C=C2\CC3C4CC=C5CC(O)CCC5(C)C4CCC3(C)C2=O)cc1 (stereo not given),–,2.33 µM (active)
Cn1nccc1NS(=O)(=O)c1ccc(F)cc1,-10.2%,–
CN(Cc1ccc(F)cc1)C(=O)COc1ccc2ccccc2c1,20.5%,–
Cc1cccc(OCCC(=O)OCc2csc(CC(=O)Nc3ccccc3C)n2)c1,-1.27%,–
Cc1cnc(NC(=O)CSc2nnc(C)s2)s1,-15.1%,–
CCOc1ccc(Cn2nnc(C(=O)NCc3ccccc3)c2N)cc1,2.1%,–
COc1ccc(C(=O)Nc2sc(C)c(C)c2CN2CCOCC2)cc1,48.4%,–
O=CN1CCN(C(=O)c2ccc(Br)o2)CC1,-8.76%,–
CCOc1ccc(N2C(=O)CSC2=NC#N)cc1,-2.8%,–
Cc1[nH]c2ccc(C(=O)N3CCN(C)CC3)cc2c1C,71.1%,–
